# System: Plasmodium falciparum NF54 gametocytes
# Assay: viability index relative to DMSO control (fraction); higher = less gametocyte killing
# Details: 12.5 µM, incubation time: 72 h
# In short: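 P. falciparum NF54 gametocytes at stages I–V were treated with compound at 12.5 µM for 72 hr at 37°C under low oxygen in serum-containing medium (0.50% gametocytemia, 1.25% hematocrit), then stained with MitoTracker Red CMXRos and imaged in serum-free medium containing 500 nM dye. The viability index is the gametocyte particle count divided by the plate mean of solvent-only wells.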
# [1] = gametocyte stage: Stage I viability index
# [2] = gametocyte stage: Stage II viability index
# [3] = gametocyte stage: Stage III viability index
# [4] = gametocyte stage: Stage IV viability index
# [5] = gametocyte stage: Stage V viability index
SMILES,viability index [1],viability index [2],viability index [3],viability index [4],viability index [5]
CN(C)CCNc1cc(-c2ccccc2)nc2ccccc12,0.685,0.795,0.924,0.883,0.727
CCCCCn1c(=N)n(CC(O)COc2cccc(C)c2)c2ccccc21 (stereo not given),0.0988,0.0949,0.32,0.459,0.221
COc1ccc(-c2cc3c(nn2)-c2ccccc2C3=O)cc1,0.713,0.675,0.735,0.693,1
CCn1c(CN2CCN(Cc3ccccc3)CC2)nc2cc(NC(=O)c3cccs3)ccc21,0.701,0.837,0.924,0.967,1.05
CCCCCCc1cc2cc(-c3csc(C=Cc4ccccc4)n3)c(=O)oc2cc1O,0.309,0.313,0.621,0.797,0.636
O=C(Nc1nc(-c2ccccn2)cs1)c1ccccc1Br,0.0807,0.13,0.147,0.158,0.0989
COc1ccc2c(c1)C1(Nc3ccccc3-c3nc4ccccc4n31)C(=O)N2 (stereo not given),0.0265,0.00483,0.017,0.0608,0.033
CCOC(=O)c1cnc2ccc(OC)cc2c1Nc1ccc(N2CCN(C)CC2)cc1,0.0953,0.479,0.931,0.842,0.779
CCOc1cc2c(cc1OCC)C(c1cc(Cl)c(O)c(OCC)c1)NCC2 (stereo not given),0.0402,0.163,0.539,0.829,0.922
CC(C)(C)c1ccc(C(=O)Nc2c3c(nn2-c2cccc(Cl)c2)CSC3)cc1,0.469,0.508,0.825,0.747,0.701
Cc1ccc(N2C(=O)C3C(C2=O)C2(c4ccccc4)C(=O)C3(c3ccccc3)C(c3ccccc3)=C2c2ccccc2)cc1 (stereo not given),0.733,0.916,1.14,1.03,1.01
CCOc1ccccc1CNC(=O)C1c2ccccc2C(=O)N(CC(C)C)C1c1cccs1 (stereo not given),0.579,0.549,0.795,0.793,1.08
COc1ccc(Nc2nc(NN=Cc3ccc(O)cc3)nc(Nc3ccc([N+](=O)[O-])cc3)n2)cc1,0.00437,0.05,0.233,0.142,0
OC(CNC1CCCCC1)Cn1c2ccc(I)cc2c2cc(I)ccc21 (stereo not given),0.116,0.0916,0.122,0.168,0.13
Oc1ccccc1CNCC12CC3CC(CC(C3)C1)C2,0.274,0.297,0.638,0.818,0.769
Cc1cc(N2CCN(C3CCCC3)CC2)n2c(nc3ccccc32)c1C#N,0.833,0.875,1.15,1.02,1
CCOc1cc2c(cc1OCC)C(c1cc(Cl)ccc1O)NCC2 (stereo not given),0.0411,0.0883,0.488,0.532,0.675
COc1ccc(OC)c(C2C3=C(CC(C)(C)CC3=O)N(c3ccc(Cl)c(Cl)c3)C3=C2C(=O)CC(C)(C)C3)c1,0.713,0.88,0.807,0.807,0.623
CC(C)CNC(=O)c1c(N)n(CCc2ccccc2F)c2nc3ccccc3nc12,0.0398,0.139,0.662,0.687,0.769
COc1ccc(C(=O)Nc2nonc2-c2ccc(OC)c(OC)c2)cc1Cl,0.564,0.401,0.487,0.568,0.736
COc1ccc(CNC2CCN(c3ccc(NC(=O)c4cccc(Cl)c4)cc3)CC2)cc1OC,0.0586,0.532,0.652,0.79,0.758
COc1ccc(C(C)=O)cc1N1C(=O)C2C(C1=O)C1(c3ccccc3)C(=O)C2(c2ccccc2)C(c2ccc(C)cc2)=C1c1ccc(C)cc1 (stereo not given),1.04,0.933,1.01,0.824,0.923
c1ccc2cc3c(Nc4ccc(N5CCOCC5)cc4)ccnc3cc2c1,0.0685,0.499,0.779,1.02,1.19
COc1ccc(CCN2CCC(CN(C)Cc3cnn(-c4ccccc4)c3)CC2)cc1,0.203,0.496,0.508,0.498,0.418
O=C(NC(c1ccccc1)c1ccc2cccnc2c1O)c1ccccc1 (stereo not given),0.00552,0.029,0.0453,0.103,0.0769
Cc1ccc(-c2cc3c(nn2)-c2ccccc2C3=O)cc1,0.61,0.871,0.74,0.897,1.05
CCOC(=O)c1cn(CC)c2cc(N(C)CCc3ccc(OC)c(OC)c3)c(F)cc2c1=O,0.63,0.723,0.912,0.827,0.923
CCOc1ccc(Nc2c3ccccc3nc3ccccc23)cc1,0.0245,0.165,0.444,0.351,0.584
OC(CNC1CCCC1)Cn1c2ccccc2c2ccccc21 (stereo not given),0.0475,0.0783,0.181,0.286,0.22
